# Results filed as inconclusive are left out. Values without a mark were called inactive. Calls of active or inactive are those of the source. Calls follow the shape of the dose curve; as a rule, active = well fitted cell-killing curve with a large enough effect; inconclusive = small, poorly fitted or top-dose-only effect, or effect the other way; inactive = no such curve, though single readings can be large or run the other way.
# Assay: Viability qHTS for spleen associated tyrosine kinase inhibitor (SYKi) naive MV4-11 cells (AID 1963823); also: nearly all actives have a fitted effect of over 40% in size
# Conditions: MV4-11 AML viability, CellTiter-Glo luminescence, 72 h; series mostly up to 45 µM; viability (% of control): at the top concentration
# Summary of the method: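 CellTiter-Glo luminescence, 10 min room-temperature incubation, gave viability. Cells: naive MV4-11 (500/well), treated 72 hr at 37 C, 5% CO2.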
# Potency is read from the fitted curve at half-maximal effect.
SMILES,Potency,viability (% of control)
C/C(=N\N=C(N)N)c1cc(NC(=O)CCCCCCCCC(=O)Nc2cc(/C(C)=N/N=C(N)N)cc(/C(C)=N/N=C(N)N)c2)cc(/C(C)=N/N=C(N)N)c1,18.4 µM (active),
CC/C=C/C=C/C1(C)OC(CC(CO)OC)=CC1=O (stereo not drawn),20.6 µM (active),
C/C=C/C1=CC2=C(CO1)C(=O)C(C)(OC(=O)c1c(C)cc(O)cc1OC)C(O)C2 (stereo not drawn),5.7 µM (active),
CC1=CC(=O)C2(OC3OC(C)C(O)C(OC(=O)/C=C/c4ccccc4)C3O)C=COC(OC3OC(CO)C(O)C(O)C3O)C12 (stereo not drawn),,91.1% [at 17.3 µM]
C/C=C(\C)C(=O)OCC1OC(OC2OC(COC(=O)/C(C)=C/C)C(OC3OC(CO)C(OC(=O)/C(C)=C/C)C(OC(=O)/C(C)=C/C)C3O)C(O)C2O)C(O)C(O)C1OC1OC(CO)C(OC(=O)/C(C)=C/C)C(OC(=O)/C(C)=C/C)C1O (stereo not drawn),,65% [at 9.25 µM]
CCC1C(=O)N(C)c2cnc(Nc3ccc(C(=O)NC4CCC(N5CCN(CC6CC6)CC5)CC4)cc3OC)nc2N1C(C)C (stereo not drawn),0.0259 µM (active),
C=C1CC23CC1(O)CCC2C1=CC2OC(=O)C(C)(C2O)C1C3C(=O)O (stereo not drawn),,78.1%
C[C@@H]1O[C@@H](O[C@H]2[C@H](O)[C@@H](O)[C@H](OC3CCC4(C)C5CCC(C)(C(CO)OC6OC(CO)C(O)C(O)C6O)CC5=CCC4C3(C)C)O[C@@H]2CO)[C@H](O)[C@H](O)[C@H]1O (stereo partly drawn),,64.7% [at 17.3 µM]
CS(=O)(=O)c1ccc([C@@H](CC2CCCC2)C(=O)Nc2nccs2)cc1,8.33 µM (active),
C[C@@H]1C(=O)O[C@H](C)[C@H]1C[C@@H](O)[C@](C)(O)[C@H]1CC[C@@]2(O)C3=CC(=O)[C@@H]4C[C@@H](O)[C@@H](O)C[C@]4(C)C3CC[C@]12C (stereo partly drawn),,106% [at 17.3 µM]
CCn1c(=O)c(-c2ccc(-c3cncc(C)n3)cc2Cl)cc2cnc(NCCC3CCN(C)CC3)nc21,1.18 µM (active),
C[C@@H]1O[C@@H](O[C@H]2[C@H](O[C@H]3[C@H](O[C@H]4CC[C@@]5(C=O)C(CC[C@]6(C)C5CC=C5C7CC(C)(C)C[C@@H](O)[C@]7(C)CC[C@]56C)C4(C)C)O[C@H](C(=O)O)[C@@H](O)[C@@H]3O)OC[C@@H](O)[C@@H]2O)[C@H](O)[C@H](O)[C@H]1O (stereo partly drawn),,85.7% [at 9.25 µM]
C/C=C1/[C@H](O[C@@H]2O[C@H](CO)[C@@H](O)[C@H](O)[C@H]2O)OC=C(C(=O)OC)[C@H]1CC(=O)OCCc1ccc(O)c(O)c1,,79.1% [at 17.3 µM]
CC1(CO)CCCC2(C)C1C(OC(=O)c1ccccc1)CC1C(=O)OCC12O (stereo not drawn),,78%
COc1cc(/C=C/CO)cc(OC)c1O[C@@H]1O[C@H](CO[C@@H]2O[C@H](CO)[C@@H](O)[C@H](O)[C@H]2O)[C@@H](O)[C@H](O)[C@H]1O,,87.7% [at 17.3 µM]
CN(CCCN1c2ccccc2CCc2ccccc21)CC(=O)c1ccc(Cl)cc1,23.7 µM (active),
Fc1ccc(-c2nc(C3CCNCC3)sc2-c2ccnc(NC3CC3)n2)cc1,10.3 µM (active),
Cc1ccc2c(c1)C=Cc1cc(C)ccc1C2c1cn(Cc2ccc(C(=O)Nc3nn[nH]n3)o2)c(=O)[nH]c1=S,,85.5%
CC1=CC(=O)CC(C)(C)[C@@]1(O)/C=C/C(C)O[C@@H]1O[C@H](CO)[C@@H](O)[C@H](O)[C@H]1O (stereo partly drawn),,102% [at 17.3 µM]
C[C@]1(OC(=O)/C=C/c2ccccc2)C[C@@H](O)[C@]2(O)C=CO[C@@H](O[C@@H]3O[C@H](CO)[C@@H](O)[C@H](O)[C@H]3O)[C@@H]21,,89.3% [at 17.3 µM]
CC1=CC(=O)C(C(C)C)=C/C1=N/OC(=O)c1ccccc1C,5.17 µM (active),
C[C@@]1(C(=O)O)CCC[C@@]2(C)C3=CC[C@H]4C[C@@]3(CC[C@H]12)CC4(O)CO (stereo partly drawn),,68.6%
O=C(CCCCC1CCCCC1)N1CCC(c2cnc[nH]2)CC1,13 µM (active),
CC1CCC2(C=O)C(CO)=CCCC2C1(C)CC(=O)O (stereo not drawn),,74.6%
CC(C)(O)C1CC=C(C(=O)OC[C@H]2O[C@@H](Oc3cc(C(=O)O)cc(O)c3O)[C@H](O)[C@@H](O)[C@@H]2O)CC1 (stereo partly drawn),,85.6% [at 17.3 µM]
C=C1C(O)CC2C(C(=O)O)=COC(OC3OC(CO)C(O)C(O)C3OC(=O)/C=C\c3ccc(O)cc3)C12 (stereo not drawn),,80.8% [at 17.3 µM]
C=C1C(=O)OC[C@H]2C(C(=O)O)=CC3CC(C)(C)C[C@@]132 (stereo partly drawn),,86.3%
CCc1c(CC(N)=O)c2cc(OCCCP(=O)(O)O)ccc2n1Cc1ccccc1,,84.9%

# From PubChem BioAssay (NCATS)
